# From PubChem BioAssay AID485367 (National Center for Advancing Translational Sciences (NCATS), 2010)
# About 560 (0.17%) of roughly 330,000 compounds were called active. Roughly 1% stayed inconclusive and do not appear here. The sample holds actives, similar compounds and a random draw of the others, so the mix is not that of the screen. A number with no mark means an inactive call. Calls come from the whole dose curve; as a rule, active = well fitted inhibition curve with a large enough effect; inconclusive = small, poorly fitted or top-dose-only effect, or effect the other way; inactive = flat fitted curve, though single readings scatter.
# Biological target: ATP-dependent 6-phosphofructokinase (Trypanosoma brucei brucei) (UniProt O15648)
# Assay: qHTS Assay to Find Inhibitors of T. brucei phosphofructokinase; note: nearly all actives have a fitted effect of over 60% in size
# Details: T. brucei PFK, ADP-Glo luminescence; series mostly up to 57.5 µM; activity, negative = inhibition: at the top concentration
# From the text: NIH Molecular Libraries Probe Production Network [MLPCN] NIH Chemical Genomics Center [NCGC] Grant: 1 R03 MH092153-01 PI Name: Malcolm Walkinshaw, University of Edinburgh NCGC Assay Overview: Various species of the protozoan family Trypanosomatidae are responsible for a range of serious human diseases in tropical and subtropical areas of the world. […] Many of the disorders caused by trypanosomatids are fatal if left untreated, but most currently used drugs are inefficient and toxic. […] Oxidative metabolism involving the mitochondrial tricarboxylic acid cycle and oxidative phosphorylation are repressed in these parasites, and recent RNA interference (RNAi) experiments have shown that even partial depletion of certain individual glycolytic enzymes can lead to the death of cultured parasites. One such glycolytic enzyme, phosphofructokinase (PFK), catalyzes the formation of fructose-1,6-bisphosphate (F1,6BP) and ADP from fructose-6-phosphate (F6P) and ATP, and in many metabolic circumstances makes an important contribution to the control of flux through the glycolytic pathway. As a specific glycolytic target, PFK is particularly attractive as it catalyzes the first irreversible step in glycolysis, and structural and kinetic studies have shown very substantial and essential differences from corresponding host enzymes, allowing for the discovery of parasite-selective inhibitors. The goal of this screen is to find small-molecule inhibitors of T. brucei PFK using a biochemical assay that measures PFK activity as a function of ADP production. A luminescence-based assay for T. brucei PFK activity has been developed which uses luciferase to detect production of ADP. Traditional luciferase-based nucleotide detection reagents rely on ATP production as a direct substrate for the luciferase reaction; however, PFK catalyzes the transfer of a phosphate from ATP to F6P, resulting in the net depletion of ATP. To directly measure the ADP product of the PFK reaction, we used the ADP-Glo detection kit (Promega), which utilizes two separate reactions to 1) deplete all remaining uncatalyzed ATP and 2) convert all remaining ADP to ATP, which is then detected through a traditional luciferase-coupled reaction. Compounds were screened as a concentration-titration series that ranged from 57 uM to 0.7 nM.
# NCGC Assay Protocol Summary: NCGC Assay Protocol Summary: Substrate buffer was dispensed into white, solid 1536-well plates at 3uL/well in 0.1M triethanolamine (TEA) buffer, pH 8.0, containing final concentrations of 5 mM MgCl2, 0.01% Tween20, 0.5 mM fructose-6-phosphate (F6P) and 0.1mM ATP. Then, 23 nL of compounds or DMSO were delivered to each well using a pin tool. One uL T. brucei PFK (0.1M TEA, 0.01% Tween20, 0.1% bovine serum albumin (BSA) and 1.25nM PFK, final concentrations) was then dispensed, and plates were incubated at room temperature for 45 min. The luminescent detection reagent, ADP-Glo (Promega), was then added in two steps: the first reagent, ADP-Glo (which converts remaining uncatalyzed ATP), was added at 2.5uL/well and incubated for ten minutes at room temperature, and the second component, Kinase Detection reagent (which converts ADP to ATP as a substrate for luciferase-based luminescence), was added immediately after at 5uL/well, followed by one final ten minute room temperature incubation. The plates were measured on a ViewLux plate reader for luminescent signal using a clear filter with a one second exposure. The %Activity was determined from the corrected luminescence values. As no specific T. brucei PFK inhibitors have been identified in the literature, 1x (1.25nM) and 0x PFK enzyme controls (untreated) were included to normalize %Activity of identified inhibitors; 0x enzyme values corresponded to 100%Activity (full inhibition), while 1x PFK enzyme values were used to normalize 0%Activity (no inhibition). Concentration-response curves were fitted to the signals arising from the resulting luminescence. […]
# Potency is the fitted concentration of half-maximal effect.
# ATP-dependent 6-phosphofructokinase (Trypanosoma brucei brucei), sequence (O15648 whole entry, looked up): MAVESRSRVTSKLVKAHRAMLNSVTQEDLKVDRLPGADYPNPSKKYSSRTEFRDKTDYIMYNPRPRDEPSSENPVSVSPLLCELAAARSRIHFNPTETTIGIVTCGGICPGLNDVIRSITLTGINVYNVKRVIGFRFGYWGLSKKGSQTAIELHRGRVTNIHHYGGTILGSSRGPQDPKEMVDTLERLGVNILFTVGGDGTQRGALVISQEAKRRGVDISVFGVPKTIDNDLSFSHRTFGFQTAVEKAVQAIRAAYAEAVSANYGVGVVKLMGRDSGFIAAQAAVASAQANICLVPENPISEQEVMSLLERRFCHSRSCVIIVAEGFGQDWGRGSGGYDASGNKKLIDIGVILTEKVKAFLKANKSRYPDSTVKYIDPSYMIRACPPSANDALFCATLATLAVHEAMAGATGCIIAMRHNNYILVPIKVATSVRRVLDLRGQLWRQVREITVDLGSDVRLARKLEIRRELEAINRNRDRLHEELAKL
Compound,"activity, negative = inhibition [%]",Potency
Nc1nnc(SCC(=O)NC2CCCc3ccccc32)s1 (stereo unspecified),-3.89,–
Cc1ccc2c(c1)N(S(=O)(=O)c1cc(-c3cc(C)no3)ccc1C)CCO2,-4.63,–
O=C(c1ccccn1)c1ncc(C(F)(F)F)cc1Cl,-1.9,–
N/C(=N\OC(=O)Nc1ccc(Cl)c(Cl)c1)c1ncc(C(F)(F)F)cc1Cl,–,13.5 µM (active)
Cc1cc(Nc2cccc(F)c2)n2ncnc2n1,-1.14,–
CCC(C)c1ccc(NC(=O)COC(=O)C2CCCC2)cc1 (stereo unspecified),-1.93,–
O=C(COc1nsnc1N1CCOCC1)Nc1ccccc1Cl,2.58,–
COc1ccc(/C=C/C(=O)c2ccc(NS(=O)(=O)c3ccc(C)cc3)cc2)cc1O,9.84,–
Cc1nc(N)nc(SCc2ccc([N+](=O)[O-])cc2)c1N,–,13.5 µM (active)
O=C(NC1CCN(Cc2ccccc2)CC1)c1cc(Br)c(Br)[nH]1,-0.675,–
S=c1[nH]c2ccccc2c2ccccc12,-0.408,–
COc1cc(C2C(N3C(=O)c4ccccc4C3=O)C(=O)N2c2ccc(C)c(C)c2)cc(OC)c1OC (stereo unspecified),-1.29,–
CCCCNC(=O)OCCSCCS(=O)(=O)c1ccc(Cl)cc1,-7.12,–
COC(=O)COc1ccc2c(c1C)O/C(=C\c1ccco1)C2=O,-12.5,–
O=C(Nc1cc(C(F)(F)F)ccc1Cl)c1cc2nc3c(c(C(F)(F)F)n2n1)CCCC3,-1.59,–
Cc1nn(Cc2ccc(Cl)c(Cl)c2)c(C)c1NC(=O)c1cc(C2CC2)on1,–,9.53 µM (active)
NC(=O)Nc1ccccc1C(=O)NCCc1ccccc1,-28.3,–
O=C(CN1C(=O)NC2(CCCC2)C1=O)Nc1ccc(F)c(F)c1F,-0.645,–
Cc1ccnc(NC(=O)c2ccc(Cl)c([N+](=O)[O-])c2)c1,-21.5,–
O=C(COc1ccc([N+](=O)[O-])cc1Cl)Nc1ccc2[nH]c(=O)[nH]c2c1,-0.514,–
O=C(CCn1nnc2ccccc21)OCC(=O)c1ccc([N+](=O)[O-])cc1,-4.04,–
O=C(COC(=O)CCC(=O)c1cccs1)NCc1ccco1,–,6.75 µM (active)
COc1ccc(CNC(=O)C(NS(=O)(=O)c2cccc3nsnc23)C(C)C)cc1 (stereo unspecified),-7.82,–
NC(=O)c1ccc(Nc2ccc3nonc3c2[N+](=O)[O-])cc1,0.218,–
CC(NCC(=O)Nc1ccccc1C(=O)NC1CC1)c1ccccc1Cl (stereo unspecified),1.99,–
CC(NC(=O)CCCC1CCCCC1)c1ccc(S(N)(=O)=O)cc1 (stereo unspecified),-0.196,–

Compound,"activity, negative = inhibition [%]",Potency
Cc1[nH][nH]c(=O)c1C(c1ccc2c(c1)OCO2)c1c(C)[nH][nH]c1=O,–,23.9 µM (active)
O=C(c1ccccc1)c1cc(-c2ccccn2)c(N2CCOCC2)s1,1.02,–
Cc1ccc(C(CC(=O)O)NC(=O)c2ccc(S(=O)(=O)N3CCCC3)cc2)cc1 (stereo unspecified),-3.41,–
CC1=NN(c2cccc(Cl)c2)C(=O)C12CC(C)=C(C)CS2 (stereo unspecified),2.05,–
COc1cnc(SCc2ccc(Cl)c(Cl)c2)nc1Cl,–,26.9 µM (active)
Cc1ccc(OCCCCc2c(C)n[nH]c2C)cc1,0.85,–
O=C(NC1CCCCC1)c1ccc(CNc2c(N3CCOCC3)c(=O)c2=O)cc1,2.59,–
CCc1ccc(N(CC)c2ncnc3nc[nH]c23)cc1,-1.92,–
Cc1nn(Cc2ccc(F)cc2)c(C)c1NC(=O)c1cccnc1Cl,0.406,–
COc1ccc(Cl)cc1NC(=O)NC(C)C(C)(C)C (stereo unspecified),0.905,–
Cc1cc(NC(=O)CCC(=O)N(CC(=O)NCC2CCCO2)c2ccccc2C)no1 (stereo unspecified),2.91,–
CC(C)C[C@H](NC(=O)N1CCn2c1nc1ccccc12)C(=O)NC1CC1,1.02,–
O=C(NCc1ccccn1)c1ccc2nc(-c3ccco3)c(-c3ccco3)nc2c1,–,2.13 µM (active)
CCCCC(CC(C)O)c1n[nH]c(=S)n1-c1ccccc1 (stereo unspecified),1.94,–
CC(CN1CCC(n2nccc2NC(=O)C2CCCC2)CC1)c1ccccc1 (stereo unspecified),-20.9,–
NCCN1CCN2C(=O)CN(C(=O)c3ccccc3)CC12 (stereo unspecified),0.907,–
O=C(OCC(=O)N1CCc2ccccc21)c1ccc([N+](=O)[O-])cc1,17.6,–
O=C(CN(CC1CCCO1)C(=O)CNS(=O)(=O)c1ccc(F)cc1)NCc1ccco1 (stereo unspecified),-5.87,–
Cc1ccn2c(=O)c(NC(=O)c3cccc4ccccc34)c(C)nc2c1,-3.25,–
Cc1nc(SCc2ccc(F)cc2)c([N+](=O)[O-])[nH]1,1.96,–
COc1cc(N2C(=O)CSC2=S)cc(OC)c1OC,-8.25,–
CCN(CC(=O)N1CCCC1)S(=O)(=O)c1ccc(F)cc1,1.92,–
CC(C)CN(CC(C)C)CC(O)CN(c1ccccc1)S(=O)(=O)c1ccccc1[N+](=O)[O-] (stereo unspecified),-3.71,–
O=C(COC(=O)/C=C/c1ccc(OC(F)F)cc1)NC1CCCCC1,6.89,–
O=C(C1CCN(c2nnc(-n3cccc3)s2)CC1)N1CCc2ccccc2C1,-0.0102,–
